According to PubChem BioAssay AID765 (NMMLSC, 2007):
The source made the active and inactive calls. Cut-off read from the data, not from the text of the source: active = inhibition above about 31%; inactive = the rest.

molecular target: N-formyl peptide receptor 2 (Homo sapiens) (UniProt P25090); assay: human FPR2 ligand displacement single-point screen – cell-based, flow cytometry, single concentration (AID 765); conditions: FPRL1-expressing cells, fluorescent ligand binding inhibition, active compounds read high; at 5.1 µM unless noted
Sequence (P25090 whole entry, looked up): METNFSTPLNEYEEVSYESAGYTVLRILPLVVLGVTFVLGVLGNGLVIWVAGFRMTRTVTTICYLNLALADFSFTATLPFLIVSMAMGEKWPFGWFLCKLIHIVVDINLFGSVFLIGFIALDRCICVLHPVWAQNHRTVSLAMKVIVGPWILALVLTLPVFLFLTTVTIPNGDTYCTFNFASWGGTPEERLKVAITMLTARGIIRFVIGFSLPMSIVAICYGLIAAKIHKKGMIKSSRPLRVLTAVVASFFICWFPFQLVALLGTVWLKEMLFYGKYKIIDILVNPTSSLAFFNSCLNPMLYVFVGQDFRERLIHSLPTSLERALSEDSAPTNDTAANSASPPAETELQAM

| Structure (SMILES) | inhibition |
| --- | --- |
| O=C(C1CCCCC1)N1CCN(c2nc(-c3ccccc3Cl)c3cc(Br)ccc3n2)CC1 | -6.3% [at 4.3 µM] (inactive) |
| CCOC(=O)N1CCN(c2nc(-c3ccc(Cl)cc3)cc(C(F)(F)F)n2)CC1 | -12% [at 5.4 µM] (inactive) |
| COc1ccc(-c2cn3cccnc3n2)cc1NC(=O)c1cccc(Cl)c1 | 25.4% [at 5.9 µM] (inactive) |
| CCN1CCN(c2nc(-c3cccc(Cl)c3)c3c(n2)-c2ccccc2OC3)CC1 | -10.9% [at 5.5 µM] (inactive) |
| Clc1ccccc1-c1nc(N2CCN(c3ccccc3)CC2)nc2ccc(Br)cc12 | -7.9% [at 4.6 µM] (inactive) |
| O=C(O)CCC(=O)N1CCN(c2nc(-c3ccccc3)c3ccccc3n2)CC1 | -3.2% [at 5.7 µM] (inactive) |
| COc1cccc(-c2cc(C(F)(F)F)nc(N3CCN(C(c4ccccc4)c4ccccc4)CC3)n2)c1 | -3.9% [at 4.4 µM] (inactive) |
| O=C(O)CCC(=O)N1CCN(c2nc(-c3ccccc3Cl)c3cc(Br)ccc3n2)CC1 | -2% [at 4.4 µM] (inactive) |
| CCCCN1CCN(c2nc(-c3ccccc3)c3cc(C)ccc3n2)CC1 | 17.2% [at 5.6 µM] (inactive) |
| COc1ccc(-c2cn3cccnc3n2)cc1NC(=O)c1cc(C)cc(C)c1 | 4.9% [at 6 µM] (inactive) |
| O=C(O)/C=C\C(=O)N1CCN(c2nc(-c3ccccc3)c3cc(Br)ccc3n2)CC1 | 15.8% [at 4.8 µM] (inactive) |
| COc1ccc(-c2cn3cccnc3n2)cc1NC(=O)c1ccccc1Br | 3.2% [at 5.3 µM] (inactive) |
| Cc1ccc2nc(N3CCN(C(=O)CCC(=O)O)CC3)nc(-c3ccccc3)c2c1 | 6.9% [at 5.5 µM] (inactive) |
| COc1ccc(-c2cn3cccnc3n2)cc1NC(=O)c1ccc(OC)c(OC)c1 | -6% [at 5.5 µM] (inactive) |
| Clc1cccc(-c2nc(N3CCN(C4CCCCC4)CC3)nc3c2COc2ccccc2-3)c1 | -1.5% [at 4.8 µM] (inactive) |
| COc1ccccc1-c1cc(C(F)(F)F)nc(N2CCN(Cc3ccccc3)CC2)n1 | 14.1% [at 5.2 µM] (inactive) |
| COc1ccc(-c2cn3cccnc3n2)cc1NC(=O)c1ccc(Br)o1 | -10% [at 5.4 µM] (inactive) |
| COc1ccc(C2CC(=O)c3cnc(N4CCN(Cc5ccc6c(c5)OCO6)CC4)nc3C2)cc1 (configuration not stated) | 8% [at 4.7 µM] (inactive) |
| O=C(N1CCN(c2nc(-c3ccccc3)c3cc([N+](=O)[O-])ccc3n2)CC1)C(F)(F)F | -4.2% [at 5.2 µM] (inactive) |

| Structure (SMILES) | inhibition |
| --- | --- |
| Cc1ccc2nc(N3CCN(C(=O)CCCC(=O)O)CC3)nc(-c3ccccc3)c2c1 | 1.1% [at 5.3 µM] (inactive) |
| COc1ccc(-c2cn3cccnc3n2)cc1NC(=O)C1CCCC1 | 34.6% [at 6.6 µM] (active) |
| COc1ccc(-c2cn3cccnc3n2)cc1NC(=O)C(C)C | 25.1% [at 7.2 µM] (inactive) |
| FC(F)(F)c1cc(-c2cccs2)nc(N2CCN(C(c3ccccc3)c3ccccc3)CC2)n1 | -11% [at 4.6 µM] (inactive) |
| O=C(N1CCN(c2nc(-c3ccccc3)c3ccccc3n2)CC1)C(F)(F)F | 24.8% [at 5.8 µM] (inactive) |
| CC1CCc2nc(N3CCN(Cc4ccccc4)CC3)nc(C(F)(F)F)c2C1 (configuration not stated) | -10.7% [at 5.7 µM] (inactive) |
| COc1cccc(C(=O)Nc2cc(-c3cn4cccnc4n3)ccc2OC)c1 | 12.2% [at 5.9 µM] (inactive) |
| O=C(O)CCC(=O)N1CCN(c2nc(-c3ccccc3)c3cc([N+](=O)[O-])ccc3n2)CC1 | 3.6% (inactive) |
| Cc1ccc(-c2cn3cccnc3n2)cc1NC(=O)C(C)C | -3.4% [at 7.6 µM] (inactive) |
| COc1ccc(-c2cn3cccnc3n2)cc1NC(=O)c1ccco1 | -8.1% [at 6.7 µM] (inactive) |
| COc1ccc(C2CC(=O)c3cnc(N4CCN(Cc5ccc6c(c5)OCO6)CC4)nc3C2)cc1OC (configuration not stated) | 11.9% [at 4.4 µM] (inactive) |
| CCCC(=O)Nc1cccc(-c2cn3cccnc3n2)c1 | -2.8% [at 7.9 µM] (inactive) |
| Cc1ccc(-c2cc(C(F)F)nc(N3CCN(Cc4ccccc4)CC3)n2)cc1 | -4.2% [at 5.6 µM] (inactive) |
| FC(F)(F)c1cc(-c2ccccc2)nc(N2CCN(c3ccccc3)CC2)n1 | -10.6% [at 5.8 µM] (inactive) |
| COc1ccc(-c2cn3cccnc3n2)cc1NC(=O)C1CCCCC1 | 1.2% [at 6.3 µM] (inactive) |
| O=C(c1ccc(Cl)cc1)N1CCN(c2nc(-c3ccccc3)c3ccccc3n2)CC1 | 1.6% [at 5.2 µM] (inactive) |
| COc1ccc(CC(=O)Nc2cc(-c3cn4cccnc4n3)ccc2OC)cc1 | 64.2% [at 5.7 µM] (active) |
| Fc1ccc(-c2cc(C(F)(F)F)nc(N3CCN(C(c4ccccc4)c4ccccc4)CC3)n2)cc1 | -9.4% [at 4.5 µM] (inactive) |
